Laboratory results reported in PubChem BioAssay (NCI).
About 79,000 compounds went through this panel and 15% of them were active in at least one assay; those are over-represented in the sample as a whole. The source made the active and inactive calls. Cut-off read from the data, not from the text of the source: active = growth inhibition above about 70%; inactive = the rest.

Experiments:
[1] = NCI Yeast Anticancer Drug Screen. Data for the rad52 strain (AID 147);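 note: 0% = growth of vehicle-treated control cultures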; conditions: S. cerevisiae rad52 mutant growth inhibition, stronger effect = higher value
In short: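 The repair-mutant yeast strain was incubated with compounds, then growth was read and inhibition derived relative to vehicle.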

[2] = NCI Yeast Anticancer Drug Screen. Data for the wt1 strain (AID 149);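 note: 0% = growth of vehicle-treated wt1 cultures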; conditions: S. cerevisiae wt1 strain (SPY 50644) growth inhibition, stronger effect = higher value
In short: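 wt1 strain grown with compound or vehicle; inhibition taken from the growth difference.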

[3] = NCI Yeast Anticancer Drug Screen. Data for the rad50EPP+ strain (AID 151);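 note: 0% = growth of vehicle-treated control cultures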; conditions: S. cerevisiae rad50 mutant strain, stronger effect = higher value
In short: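 Vehicle-normalised growth inhibition; rad50EPP+ yeast strain, altered in DNA damage repair, compound-treated.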

[4] = NCI Yeast Anticancer Drug Screen. Data for the mgt1 strain (AID 153); conditions: S. cerevisiae mgt1 mutant growth inhibition, stronger effect = higher value
In short: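 Vehicle-normalized growth inhibition is determined in mgt1 yeast, a strain selected for a defined alteration in DNA repair or cell cycle control.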

[5] = NCI Yeast Anticancer Drug Screen. Data for the rad50 strain (AID 155);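 note: 0% = growth of vehicle-only cultures of the same strain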; conditions: S. cerevisiae rad50 strain growth inhibition, stronger effect = higher value
In short: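 DNA repair mutant yeast, compound exposure, growth read-out; inhibition is taken relative to vehicle.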

[6] = NCI Yeast Anticancer Drug Screen. Data for the mec2-1 strain (AID 157); conditions: S. cerevisiae mec2-1 strain, stronger effect = higher value
In short: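 Mutant yeast (mec2-1) grown with compound; growth inhibition relative to vehicle control reported.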

[7] = NCI Yeast Anticancer Drug Screen. Data for the rad14 strain (AID 159);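 note: 0% = growth of vehicle-treated control cultures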; conditions: S. cerevisiae rad14 strain growth inhibition, stronger effect = higher value
In short: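 DNA repair-defective yeast, compound-exposed; % growth inhibition derived by comparison with vehicle-treated controls.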

[8] = NCI Yeast Anticancer Drug Screen. Data for the sgs1 mgt1 strain (AID 161);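 note: 0% = growth of cultures given vehicle only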; conditions: S. cerevisiae sgs1 mgt1 strain, stronger effect = higher value
In short: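 This yeast growth screen uses a strain with defined DNA-repair lesions; compound-treated growth is compared with vehicle-treated growth.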

[9] = NCI Yeast Anticancer Drug Screen. Data for the CLN2oe strain (AID 163);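 note: 0% = growth of vehicle-only control cultures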; conditions: S. cerevisiae CLN2oe strain, stronger effect = higher value
In short: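 Compounds are applied to yeast harbouring a defined cell-cycle control change; reduced growth compared with vehicle-treated controls gives the value.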

[10] = NCI Yeast Anticancer Drug Screen. Data for the cln2 rad14 strain (AID 165);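 note: 0% = growth equal to vehicle treated cultures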; conditions: S. cerevisiae cln2 rad14 strain, stronger effect = higher value
In short: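 Readout is yeast growth inhibition versus vehicle-treated controls, using a strain with cln2 and rad14 alterations exposed to compound.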

[11] = NCI Yeast Anticancer Drug Screen. Data for the bub3 strain (AID 167); conditions: S. cerevisiae bub3 mutant strain, stronger effect = higher value
In short: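 In this screen, a yeast mutant lacking normal mitotic checkpoint function is challenged with compound. Relative growth versus vehicle gives the inhibition value.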

[12] = NCI Yeast Anticancer Drug Screen. Data for the wt2 strain (AID 169);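 note: 0% = growth of vehicle-treated yeast cultures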; conditions: S. cerevisiae wt2 strain growth inhibition, stronger effect = higher value
In short: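 Against vehicle-treated controls, the growth of yeast exposed to each compound was compared, and the inhibition was recorded.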

[13] = NCI Yeast Anticancer Drug Screen. Data for the mlh1 strain (AID 171);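 note: 0% = growth of vehicle-treated control cultures of the same strain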; conditions: S. cerevisiae mlh1 strain growth inhibition, stronger effect = higher value
In short: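 Measured: yeast growth. Reference: vehicle-treated controls. Organism: strain with a defined alteration affecting DNA damage repair or cell cycle control, treated with compound.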

[14] = NCI Yeast Anticancer Drug Screen. Data for the sgs1 strain (AID 173);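 note: 0% = growth of vehicle-only control cultures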; conditions: S. cerevisiae sgs1 mutant, stronger effect = higher value
In short: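 Each compound was added to cultures of the altered yeast strain. Growth was recorded, and inhibition was derived by comparison with vehicle controls.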

[15] = NCI Yeast Anticancer Drug Screen. Data for the mlh1 rad18 strain (AID 175); conditions: S. cerevisiae mlh1 rad18 strain growth inhibition, stronger effect = higher value
In short: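 Genetically defined yeast (DNA repair-deficient) exposed to compounds; growth inhibition determined relative to vehicle.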

[16] = NCI Yeast Anticancer Drug Screen. Data for the rad18 strain (AID 177); conditions: S. cerevisiae rad18 mutant growth inhibition, stronger effect = higher value
In short: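 Vehicle-treated cultures served as the baseline for scoring compound-induced growth inhibition in DNA-repair-mutant yeast.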

[17] = at 5.0 µM (retest, dose inferred, filed as 0.5)
[18] = at 50.0 µM (retest, dose inferred, filed as 5.0)

Measured: growth inhibition

COc1cc(O)c2c(c1O)C(=O)c1cc(C)ncc1C2=O
active: [1]; at 100.0 µM 72% | [5]; at 100.0 µM 86% | [7]; at 11.0 µM 70% | [7]; at 33.0 µM 91% | [7]; at 100.0 µM 94% | [8]; [18] 84% | [11]; at 50.0 µM 75.9% | [11]; at 100.0 µM 73% | [12]; at 11.0 µM 83% | [12]; at 33.0 µM 91% | [12]; at 100.0 µM 95% | [13]; at 100.0 µM 87% | [14]; at 11.0 µM 77% | [14]; at 33.0 µM 88% | [14]; at 100.0 µM 84% | [15]; [18] 83%
inactive: [1]; at 1.2 µM 9% | [1]; at 3.7 µM 16% | [1]; at 11.0 µM 29% | [1]; at 33.0 µM 51% | [2]; at 1.2 µM 6% | [2]; at 3.7 µM 24% | [2]; at 11.0 µM 36% | [2]; at 33.0 µM 39% | [2]; at 100.0 µM 48% | [3]; at 1.2 µM 8% | [3]; at 3.7 µM 20% | [3]; at 11.0 µM 19% | [3]; at 33.0 µM 48% | [3]; at 100.0 µM 52% | [4]; at 1.2 µM 5% | [4]; at 3.7 µM 4% | [4]; at 11.0 µM 15% | [4]; at 33.0 µM 39% | [4]; at 100.0 µM 60% | [5]; at 1.2 µM 8% | [5]; at 3.7 µM 13% | [5]; [17] 9% | [5]; at 11.0 µM 33% | [5]; at 33.0 µM 57% | [5]; [18] 48% | [5]; at 50.0 µM 65.7% | [6]; at 1.2 µM 10% | [6]; at 3.7 µM 10% | [6]; [17] 8% | [6]; at 11.0 µM 9% | [6]; at 33.0 µM 9% | [6]; [18] 44% | [6]; at 50.0 µM 23.2% | [6]; at 100.0 µM 23% | [7]; at 1.2 µM 31% | [7]; at 3.7 µM 47% | [8]; [17] 9% | [8]; at 50.0 µM 69.9% | [9]; at 1.2 µM 16% | [9]; at 3.7 µM 11% | [9]; at 11.0 µM 5% | [9]; at 33.0 µM 10% | [9]; at 100.0 µM 12% | [10]; [17] 1% | [10]; [18] 12% | [10]; at 50.0 µM 18.9% | [11]; at 1.2 µM 14% | [11]; at 3.7 µM 13% | [11]; [17] 5% | [11]; at 11.0 µM 26% | [11]; at 33.0 µM 51% | [11]; [18] 42% | [12]; at 1.2 µM 39% | [12]; at 3.7 µM 60% | [13]; at 1.2 µM 7% | [13]; at 3.7 µM 21% | [13]; at 11.0 µM 41% | [13]; at 33.0 µM 54% | [14]; at 1.2 µM 12% | [14]; at 3.7 µM 29% | [15]; [17] 17% | [15]; at 50.0 µM 64.8% | [16]; at 1.2 µM 4% | [16]; at 3.7 µM 21% | [16]; at 11.0 µM 28% | [16]; at 33.0 µM 40% | [16]; at 100.0 µM 60%
